Most compounds without a hit are left out; they make up all but 1.4% or so of the library.
CFTR F508del cor: CFTR F508del correction in bronchial cells | CFBE cells, YFP halide quenching; stimulated with forskolin plus potentiator P3; % fluorescence drop versus neutral controls | hit rate 0.36% among 350,000 | activity (quench increase), % at 7.58 µM | AID 720511;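 active = mean added fluorescence quench of at least 8% versus neutral control, with both replicates also reaching 8%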;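 also: cells transiently co-express mutant CFTR-F508del with the halide-sensitive YFP; corrector assay measuring rescue of mutant channel to the surface after 24 h compound exposure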
ARNT-TACC3 inh: disrupts binding between human ARNT and TACC3 | Q9Y6A5 | AlphaScreen His-ARNT PAS-B/GST-TACC3 binding, luminescence; TACC3 fragment carries E629A point mutation | inhibition, % at 9.99 µM | hit rate 0.66% among 390,000 | AID 623870;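 active = mean inhibition of replicates at least 50% and at least half of replicates each reaching 50%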;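 also: 0% = complete ARNT plus TACC3 wells and 100% = ARNT alone without TACC3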
Statin myotox sup: suppressors of simvastatin-induced myotoxicity in C2C12 myotubes; hit rate 0.78% among 330,000; ATP luminescence, 48 h; scaled: DMSO 0, geranylgeraniol control 100; AID 602340; rescue of ATP level, % at 7.49 µM;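 active = mean ATP rescue above about 67%, or every replicate alone reaching that limit, limit read from the data, passing the limit was not always enough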;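 also: myotubes were challenged with 10 µM simvastatin during compound exposure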
PglD inh: inhibitors of Campylobacter jejuni PglD acetyltransferase; hit rate 0.098% among 360,000; inhibition, % at 12.5 µM; purified PglD enzyme, DTNB colorimetric CoA detection; AID 602405; in the data active = inhibition above about 16%, passing the limit was not always enough
* marks the source's active call; other numbers are inactive results; x = no result given.

SMILES | CFTR F508del cor | ARNT-TACC3 inh | Statin myotox sup | PglD inh
C/C(=N\NC(=O)c1ccccc1)c1ccccc1F | 0 | 1 | -1 | x
CCCCOc1ccc(NC(=O)CSc2cccc3cccnc23)cc1 | 3 | 13 | x | x
C#C[C@]1(O)CC[C@H]2[C@@H]3CCc4cc(OC)ccc4[C@H]3CC[C@@]21C | 8.4* | -1 | 6 | 2
Cc1oc2c(C)c3oc(=O)c(CCC(=O)O)c(C)c3cc2c1-c1ccccc1 | 2 | 26* | 18 | 5
C[C@H](CO)N1C[C@H](C)[C@@H](CN(C)Cc2ccc(Cl)c(Cl)c2)Oc2ccc(NC(=O)C3CC3)cc2CC1=O | 5 | 24 | 85* | -5
C[C@@H]1CCCCO[C@@H](CN(C)S(=O)(=O)c2ccc(F)cc2)[C@@H](C)CN([C@H](C)CO)C(=O)c2cc(NC(=O)Nc3ccc4c(c3)OCO4)ccc2O1 | -2 | 0 | x | -1
C[C@@H]1CN([C@@H](C)CO)C(=O)c2cc(NS(=O)(=O)c3cn(C)cn3)ccc2O[C@@H](C)CCCCO[C@H]1CN(C)C(=O)CCCN(C)C | -3 | -21 | x | 2
O=C(O)CCCCCCCCc1cn(Cc2ccc(C(=O)c3ccccc3)cc2)nn1 | 14* | 9 | x | 2
CC(C)CC#Cc1ccc([C@@H]2[C@H](CO)N3CCCCN(C(=O)NC4CCCC4)C[C@@H]23)cc1 | 4 | 5 | -17 | 4
C[C@@H]1CN([C@@H](C)CO)S(=O)(=O)c2ccc(-c3cncnc3)cc2O[C@@H]1CN(C)C | -1 | -6 | -7 | 1
O=C(NCCCN1CCOCC1)c1cc(S(=O)(=O)N2CCOCC2)c(Cl)cc1Cl | 9.0* | -2 | -5 | 0
COc1cccc(-c2csc(N3CCN(C(=O)Nc4ccccc4OC)CC3)n2)c1 | 0 | -7 | 77* | x
N/C(=N\OC(=O)c1ccccc1Cl)c1ccccn1 | 0 | -7 | -75 | 4
Cc1ccc(S(=O)(=O)N(C)C[C@@H]2Oc3c(NC(=O)Nc4ccc5c(c4)OCO5)cccc3C(=O)N([C@H](C)CO)C[C@@H]2C)cc1 | -3 | -6 | -30 | -2
O=C(O)c1cccc(-c2ccc(/C=N/Nc3nn[nH]n3)o2)c1 | 2 | 67* | x | x
CCCCNC(=O)C(=O)Nc1ccc2c(c1)N(S(=O)(=O)c1cccs1)CCC2 | 11* | x | -121 | 12
C[C@@H]1CN([C@@H](C)CO)C(=O)c2cccc(NS(=O)(=O)c3ccc(F)cc3)c2O[C@@H]1CN(C)C(=O)Nc1cccc2ccccc12 | -2 | 2 | 40 | -1
Cc1ccc(S(=O)(=O)Nc2ccc3c(c2)C(=O)N([C@H](C)CO)C[C@@H](C)[C@@H](CN(C)S(=O)(=O)c2c(C)noc2C)OCCCC[C@H](C)O3)cc1 | -1 | -5 | x | -2
CC1CCCN(C(=O)c2sc3cc([N+](=O)[O-])ccc3c2Cl)C1 (configuration not stated) | x | 8 | 66* | 3
O=S(=O)(c1ccc(OCc2ccc(Br)cc2)cc1)N1CCOCC1 | 19* | -10 | -10 | -1
CC1CCN(S(=O)(=O)N2CCCC(C(=O)NCc3ccccc3Cl)C2)CC1 (configuration not stated) | 9.6* | -3 | 5 | -2
C[C@H](CO)N1C[C@H](C)[C@H](CN(C)C)Oc2cc(-c3cccnc3)ccc2S1(=O)=O | -1 | 2 | -4 | 4
C[C@H]1CN([C@@H](C)CO)C(=O)Cc2cc(NC(=O)Nc3ccc4c(c3)OCO4)ccc2O[C@@H]1CN(C)Cc1ccc(-c2ccccc2)cc1 | 3 | -3 | 76* | -1
COc1ccc(NC(=O)Nc2cccc3c2O[C@H](CN(C)S(=O)(=O)c2ccc(F)cc2)[C@H](C)CN([C@@H](C)CO)C3=O)cc1 | 1 | 1 | 6 | 1
Cc1noc(C)c1S(=O)(=O)Nc1ccc2c(c1)CC(=O)N([C@H](C)CO)C[C@@H](C)[C@H](CN(C)Cc1ccc(Cl)c(Cl)c1)O2 | 1 | -8 | 87* | -1
SMILES | CFTR F508del cor | ARNT-TACC3 inh | Statin myotox sup | PglD inh
C[C@@H]1CN([C@H](C)CO)C(=O)Cc2cc(NC(=O)CCC(F)(F)F)ccc2O[C@@H]1CN(C)C(=O)Nc1ccc(C(F)(F)F)cc1 | 0 | -12 | 5 | 0
Cc1ccc(S(=O)(=O)Nc2ccc3c(c2)CC(=O)N([C@@H](C)CO)C[C@@H](C)[C@H](CN(C)Cc2ccc(Cl)c(Cl)c2)O3)cc1 | 1 | 23 | 74* | -3
COCC(=O)Nc1ccc2c(c1)OC[C@@H](C)N(C(=O)C1CCCC1)C[C@H](C)[C@@H](OC)CN(C)C2=O | -2 | -8 | -4 | 4
CS(=O)(=O)N1CCN(C(=O)c2cc(-c3ccncc3)nc3ccc(Cl)cc23)CC1 | x | 1 | 108* | 7
CNC[C@H]1Oc2ccc(NC(=O)Nc3c(C)noc3C)cc2C(=O)N([C@@H](C)CO)C[C@H]1C | 2 | -6 | 2 | -1
COCc1[nH]nc2c1C(c1sccc1C)C(C#N)=C(N)O2 (configuration not stated) | x | 3 | 94* | -7
Cc1cc2nc(-c3ccccn3)c(-c3ccccn3)nc2cc1C | 1 | -5 | 30 | -2
O=C(CCNC(=O)c1ccc(Cl)cc1)NCC(c1ccco1)N1CCCCC1 (configuration not stated) | -1 | -15 | -4 | -8
COc1cnc(-c2ccccn2)nc1Oc1ccccc1 | 1 | 82* | 3 | 3
O=C1C=C(c2c(O)ccc3ccccc23)c2ccccc2C1=O | -3 | 34 | -5 | x
O=C1C=CN(C2OC(CO)C(O)C2O)C(=O)C1 (configuration not stated) | 9.7* | x | x | x
CCNS(=O)(=O)c1ccc(NC(=S)N2CCc3ccccc32)cc1 | 1 | 53* | -15 | 3
COc1cccc(S(=O)(=O)N(C)C[C@H]2OCc3ccccc3-c3c(n(C)c4ccccc34)C(=O)N([C@H](C)CO)C[C@H]2C)c1 | 1 | 12 | 80* | -2
C[C@@H]1CN([C@@H](C)CO)C(=O)Cc2cc(NS(=O)(=O)c3ccc(Cl)cc3)ccc2O[C@H]1CN(C)S(C)(=O)=O | 4 | -6 | 15 | 0
COc1ccc2c(Cl)c(-c3nnc(SCC(=O)c4ccccc4)n3C)sc2c1 | x | 0 | 116* | -11
C[C@H](CO)N1C[C@H](C)[C@@H](CN(C)Cc2ccc(Oc3ccccc3)cc2)Oc2ccc(NC(=O)Cc3cn(C)c4ccccc34)cc2CC1=O | -5 | 34 | 114* | 2
C[C@H]1CN([C@@H](C)CO)C(=O)CCCn2cc(nn2)CO[C@H]1CN(C)C(=O)Nc1cccc(Oc2ccccn2)c1 | -1 | x | -7 | x
O=C(NCCN1CCNCC1)c1ccccc1O | 0 | x | 1 | -7
COc1ccc(NC(=O)Nc2ccc3c(c2)C(=O)N([C@H](C)CO)C[C@H](C)[C@H](CN(C)C(=O)NC(C)C)O3)cc1 | -1 | -11 | -6 | 1
COc1ccc(C(=O)Nc2ccccc2C(=O)N2CCCCCC2)cc1 | 3 | x | 8 | -1
O=C(Nc1ccccc1Oc1cccnc1)C1CCCN(Cc2ccccc2O)C1 (configuration not stated) | 1 | -1 | 11 | -4
C#CCOCCOCCOCCNc1nc(N2CCN(C(=O)[C@H](Cc3ccc(O)cc3)n3cc([C@@H](N)CC(C)C)nn3)CC2)nc(N2CCN(C(=O)[C@H](Cc3cc4ccccc4[nH]3)n3cc([C@@H](N)CC(C)C)nn3)CC2)n1 | 0 | x | x | x
Cc1ccc(NC(=O)COc2ccc(/C=C3/SC(=Nc4ccccc4)N(Cc4cccnc4)C3=O)cc2)cc1 | x | 1 | 80* | x
C[C@@H]1CN([C@H](C)CO)C(=O)c2cc(NS(=O)(=O)c3ccc(Cl)cc3)ccc2O[C@@H]1CN(C)C(=O)Nc1ccccc1 | -1 | 5 | 82* | 1
CCOc1ccc(N=Cc2c(C)[nH]n(-c3nc4ccccc4[nH]3)c2=O)cc1 | x | 72* | x | x
O=C(C1CC1)N1[C@@H](CO)[C@@H](c2ccccc2)C12CN(Cc1cncnc1)C2 | 1 | x | x | x
CS(=O)(=O)N1CC(=O)N2[C@H](C1)[C@H](c1ccc(C#Cc3ccc(F)cc3)cc1)[C@@H]2CO | 10* | x | x | x
O=C(/C=C/c1ccccc1Cl)NCc1ccccc1 | x | 2 | 145* | 2
CC(C)C#Cc1cnc2c(c1)C(=O)N([C@@H](C)CO)C[C@@H](C)[C@@H](CN(C)C(=O)Nc1cccc(F)c1)O2 | x | 25 | 18 | -2

Bioassay records (PubChem BioAssay)
